Compound activity: PubChem BioAssay, University of Kansas High Throughput Screening Laboratory
Rows were chosen to be rich in hits. Some 3.6% of all compounds tested hit in one or more screens of this group.
Pf apPOL block = Pf-apPOL DNA polymerase inhibition. Recombinant Pf-apPOL, molecular beacon fluorescence, 1.5 h. inhibition, % at 10 µM. hit rate 0.25% among 210,000. AID 1794808
mHTT CaM bind = disrupts binding of mutant huntingtin to calmodulin; inhibition, % at 15 µM; AID 1671202; hit rate 3.6% among 190,000; P42858; AlphaScreen His-mHTT/GST-CaM binding, luminescence;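 also: 0% = both proteins with DMSO and 100% = one protein alone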
* marks the source's active call; other numbers are inactive results; . = not tested or not shown; ! = repeats disagree. Rule as the data show it: active = inhibition above about 50%; inactive = the rest.

SMILES	Pf apPOL block	mHTT CaM bind
CC(C)(C)C(=O)Nc1cc(C(F)(F)F)ccc1Cl	-14.6	1.0
COCCNC(=O)CN1N=C(c2ccc(Cl)cc2)CCC1=O	-17.0	1.0
CCCCC(=O)NC(c1ccc(N(CC)CC)cc1)c1ccc2cccnc2c1O (centres undefined)	-13.2	98.0*
COc1ccc([C@H]2C=C3CNS(=O)(=O)[C@H]3C[C@H]2OC(=O)c2cccc(C)c2)cc1	-4.2	82.2*
CCc1ccc(CNC(=O)C2c3cc(OC)c(OC)cc3C(=O)N3CCc4ccccc4C23)cc1 (centres undefined)	0.6	10.0
COc1cccc(CN2CCc3c(cc(C(=O)Nc4cc(OC)cc(OC)c4)n3C)C2)c1	-1.5	62.2*
CCOc1ccccc1CN1CCC(c2nc3cccnc3n2CC)C1 (centres undefined)	-5.2	17.9
COc1ccc(NC(=O)N2CCn3cccc3C2Cc2ccccc2)c(OC)c1 (centres undefined)	-1.2	53.6*
CCC(C)NC(=O)c1cn2ccc(C)cc2n1 (centres undefined)	0.6	-6.0
CC(C)C[C@@H](COCc1cccc(C(F)(F)F)c1)N1CCN(C(=O)c2ccc(C(F)(F)F)cc2)CCC1=O	-0.4	89.2*
CC1(C)Cc2c(sc3nc(SCC(=O)O)n(-c4ccccc4)c(=O)c23)CO1	3.0	-1.2
O=C(Nc1ccccc1F)C1CC(=O)N(c2ccc(Br)cc2)C1 (centres undefined)	0.0	1.8
CC(=O)Nc1ccc(N2C(=O)CSC2c2ccc(C(C)(C)C)cc2)cc1 (centres undefined)	-4.3	13.0
CCN1C(=O)/C(=C\c2nc3ccccc3c(=O)n2-c2ccccc2C)c2ccccc21	-1.9	63.0*
C=CSc1sc(Cl)c(N(C)Cc2ccccc2)c1[N+](=O)[O-]	-76.3	64.0*
O=C(CSc1ccc(-c2ccccn2)nn1)c1ccc([N+](=O)[O-])cc1	2.4	99.6*
O=C1C(=O)N(CCN2CCCCC2)c2ccccc21	8.1	2.6
O=C1CSC(c2ccc(Cl)cc2)N1c1ccc(Br)cn1 (centres undefined)	4.8	-40.0
COc1ccc(-c2c(C#N)c(N)nc3sc(C(=O)c4ccc(C)cc4)c(N)c23)cc1	-0.9	-3.0
O=C(Nc1c(-c2ccccc2)nc2ccccn12)c1cccnc1	-2.2	-7.0
C=CCn1cc(/C=C2\C(=O)NC(=O)N(c3cccc(F)c3)C2=O)c2ccccc21	-1.7	17.0
COc1cccc(C(=O)N2CCC(CCOc3ccc(F)cc3)CC2)c1	-1.7	31.8
C/C(=C\C(=O)c1cccnc1)Nc1ccc(Br)cc1	-8.6	16.1
CCC(=O)N1CCc2c(c(C(=O)NCc3ccc(Cl)cc3)nn2C)C1	-7.6	81.4*
CCOc1cc(/C=C2/C(=O)ON=C2C)ccc1OCc1ccc(Br)cc1	11.3	13.0
SMILES	Pf apPOL block	mHTT CaM bind
CC(=O)Oc1ccc2c(=O)c(Oc3ccccc3)c(C)oc2c1	0.0	18.6
Cc1cc([N+](=O)[O-])ccc1NCc1c[nH]c2ccccc12	1.5	68.6*
COc1ccc(CNC(=O)c2cnn3c(C)c(Cc4ccccc4C)c(C)nc23)cc1	-9.0	1.0
COc1ccc(C2/C=C\CN(Cc3ccco3)[C@@H](C)C(=O)N2Cc2ccc(F)cc2)cc1 (some centres undefined)	-6.5	92.8*
CCN(CC)CCNC(=O)c1c(O)c2cc(F)cc3c2n(c1=O)C(C)CC3 (centres undefined)	-77.6	61.0*
Cc1ccc(C2CC(c3cccn3C)=NN2C(=O)CN(C)C(=O)C(C)C)cc1 (centres undefined)	-5.2	62.1*
CCOc1ccc2nc(C)cc(Nc3ccc(OCc4ccccc4Cl)cc3)c2c1	-2.4	98.1*
Cc1cc(N2CCCCC2)c(F)cc1[N+](=O)[O-]	0.8	0.5
O=C1C(Nc2ccc(Br)cc2)=C(n2nnc3ccccc32)C(=O)c2ccccc21	-4.5	-3.0
C=CCN1C(=O)C(=O)c2cc(Br)ccc21	3.4	9.0
CN(Cc1ccccc1)C(=O)c1cc2cn(C3CC3)cc2s1	2.2	94.8*
CN(C)S(=O)(=O)c1ccc(C(=O)NC(C)(C)CO)o1	-2.7	100.1*
COc1ccc(C(O)c2nccn2C)cc1 (centres undefined)	51.7*	-4.7
Fc1ccc(Nc2ncc3c(n2)CCN(Cc2ccc4c(c2)OCCO4)C3)cc1	-5.8	-6.8
CCOc1ccc(NC(=O)c2c(NCc3ccccn3)sc3c2CCC3)cc1	-15.0	59.0*
Cc1ccc(CN2CCc3c(cc(C(=O)Nc4ccc(N5CCOCC5)cc4)n3C)C2)cc1	0.8	33.2
Cc1ccc(-c2nc3ccccn3c2NC(=O)C(C)Cl)cc1 (centres undefined)	2.0	8.3
O=C1/C(=C/c2ccccc2F)CC/C1=C\c1ccccc1F	-4.9	32.0
CCOC(=O)c1sc(Sc2ccc(C(F)(F)F)cc2[N+](=O)[O-])nc1C	-6.8	.
COc1ccccc1C1=N/C(=C\c2cccc(F)c2)C(=O)O1	-1.1	1.0
O=C(NC1CCCc2ccccc21)C1CCN(S(=O)(=O)N2CCOCC2)CC1 (centres undefined)	-12.4	0.0
